In publication PMC7826789 (International Journal of Molecular Sciences, 2021):

Test system: FLT3(ITD)
Details: Compound Concentration (nM):1000
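Note: KINOMEscan scanMAX binding as percent activity remaining versus control; lower means stronger binding.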

SMILES	Percent Control
CN(C)CCNC(=O)Nc1ccc(N(C)c2ccnc(Nc3ccc(CS(C)(=O)=O)cc3)n2)cc1.Cl [GW830900A]	8.3%
C/C(Nc1ccc(S(N)(=O)=O)cc1)=C1/C(=O)Nc2ccccc21 [GW335962X]	100%
Cc1cc(O)cc(C)c1/C=C/c1cncc(C(N)=O)c1 [GW435821X]	100%
COc1cc(C)c(N(C)C(=O)CN(C)C)cc1Nc1nc(Nc2cccc(F)c2C(N)=O)c2cc[nH]c2n1 [GSK2219385]	82%
COC(=O)Nc1nc2ccc(Oc3ccc(NC(=O)Nc4cc(C(F)(F)F)ccc4F)cc3)cc2s1.Cl [GW693917A]	4.3%
NS(=O)(=O)c1ccc(Nc2ncc(-c3ccccc3)o2)cc1 [GW572399X]	53%
CN(C)c1cc2c(Nc3ccc4c(cnn4Cc4ccccc4)c3)ncnc2cn1 [GW282974X]	82%
CCc1ccc(Oc2nccc(-c3c(-c4ccc(F)cc4)ncn3C3CCNCC3)n2)cc1 [SB-242719]	99%
Nc1ncnc2occ(-c3ccc(NC(=O)Nc4cc(C(F)(F)F)ccc4F)cc3)c12 [GW770249X]	2.9%
CN1CCN(C(=O)c2ccc(NC(=O)Nc3ccc(N(C)c4ccnc(Nc5ccc(CS(C)(=O)=O)cc5)n4)cc3)cc2)CC1.Cl [GW830263A]	0.3%
COc1cc2ncn(-c3cc(O[C@H](C)c4ccccc4Cl)c(C(N)=O)s3)c2cc1OC [GSK237701A]	33%
COc1ccc(COc2ccc(Cc3cnc(N)nc3N)cc2OC)cc1 [GW632580X]	87%
